Source: PubChem BioAssay (NCATS)
Records with an inconclusive call do not appear. Calls of active or inactive are those of the source. Calls come from the whole dose curve; as a rule, active = well fitted inhibition curve with a large enough effect; inconclusive = small, poorly fitted or top-dose-only effect; inactive = flat fitted curve, though single readings scatter. Where a SMILES comes first, the peptide text is derived from it. The star is where a group is joined. Cbz = O=C(OCc1ccccc1)*; CH2F = FC*

Key:
[1] = test system: CRL-7250; assay: Cytotoxic Profiling of Annotated Libraries Using Quantitative High-Throughput Screening (AID 1296008); settings: Five cell lines viability, CellTiter-Glo ATP luminescence, 48-72 h; max response: stronger effect = lower value; for max response: % is set by controls: 0 for no effect and ±100 for the full control effect
In short: (§1)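 Cytotoxicity was measured as CellTiter-Glo ATP luminescence, read after 10 min at room temperature. Compound treatment of the cells lasted 48 or 72 hr at 37 degrees Celsius in a qHTS format.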

[2] = test system: HEK293; assay: as above; settings: Five cell lines viability, CellTiter-Glo ATP luminescence, 48-72 h; max response: stronger effect = lower value
In short: as §1

[3] = test system: HaCat; assay: as above; settings: Five cell lines viability, CellTiter-Glo ATP luminescence, 48-72 h; max response: stronger effect = lower value
In short: as §1

[4] = test system: KB-3-1; assay: as above; settings: Five cell lines viability, CellTiter-Glo ATP luminescence, 48-72 h; max response: stronger effect = lower value
In short: as §1

[5] = test system: NIH3T3; assay: as above; settings: Five cell lines viability, CellTiter-Glo ATP luminescence, 48-72 h; max response: stronger effect = lower value
In short: as §1

[6] = test system: HACAT; assay: qHTS assay to identify novel small-molecules to repurpose for Merkel cell carcinoma treatment (AID 1296009); settings: MCC and control cell lines, CellTiter-Glo viability, 72 h; at 44.8 µM (top of the series) unless noted
In short: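 After compound transfer in DMSO, plates were kept 72 hr at 37 degree celsius. Luminescent ATP signal from CellTiter-Glo served as viability measure, normalized against DMSO and no-cell controls.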

Measured: max response
Note: nearly all actives have a fitted effect of over 60% in size.

CC(=O)OC12CC(C)C(OC(=O)c3ccccc3)C1/C=C(/C)C(OC(=O)c1ccccc1)CC(=O)C(C)(C)/C=C/C(C)C2=O (stereo not given)
inactive: [1] -26.4% | [2] -14.7% | [3] | [4] | [5] 1.94% | [6] inactive [at 17.4 µM]

C[C@H]1CC[C@H]2[C@@H](C=C[C@@](C)(O)[C@]2(C)C(=O)CCO)C1
inactive: [1] | [2] 4.9% | [3] | [4] 5.8% | [5] | [6]

Cc1ncc([N+](=O)[O-])n1C[C@H](O)CN1CCOCC1
inactive: [1] | [2] 2.87% | [3] | [4] | [5] -3.55% | [6]

On1ncc(C2CCNCC2)c1-c1cccc(-c2ccccc2)c1
inactive: [1] | [2] -1.77% | [3] | [4] 8.99% | [5] 1.04% | [6]

CC(=O)NC1C(OC2CCC3(C)C(CCC4(C)C3CC=C3C5CC(C)(C)CCC5(C(=O)O)C(O)CC34C)C2(C)C)OC(CO)C(O)C1O (stereo not given)
inactive: [1] -37.4% | [2] -25.2% | [3] | [4] 0.467% | [5] | [6] inactive [at 17.4 µM]

CC1(C)CC=C(c2cnc3ccccc3c2)c2cc(C(=O)Nc3ccc(C(=O)O)cc3)ccc21
inactive: [1] | [2] 2.92% | [3] | [4] | [5] -2.18% | [6]

Nc1ncnc2c1C(=O)N(c1ccc(C3CCC(CC(=O)O)CC3)cc1)CCO2 (stereo not given)
inactive: [1] 2.41% | [2] -15.1% | [3] | [4] | [5] | [6]

C=C1CCC2[C@](C)(CCC[C@]2(C)C(=O)O)[C@H]1CC/C(C)=C/C(=O)OC (stereo not given in full)
inactive: [1] -5.17% | [2] -8.16% | [3] | [4] | [5] 0.39% | [6]

COC(=O)C1=COC(OC2OC(CO)C(O)C(O)C2O)C2C(C)C(OC(C)=O)C(OC(=O)c3ccccc3)C12 (stereo not given)
inactive: [1] -19.7% | [2] -48.1% | [3] | [4] | [5] -45.7% | [6] inactive [at 17.4 µM]

CC(=O)/C=C/C1(O)C(C)(C)CC(O)CC1(C)O (stereo not given)
inactive: [1] -6.38% | [2] -4.83% | [3] | [4] | [5] | [6]

Cc1c(C)c(NCC(=O)N(C)C2CCN(Cc3ccc(C(N)=O)cc3)CC2)c(C)c(C)c1N
inactive: [1] | [2] -11.3% | [3] | [4] -3.8% | [5] 2.96% | [6]

CC1=C(C(=O)OC2OC(COC3OC(CO)C(O)C(O)C3O)C(O)C(O)C2O)C(C)(C)CCC1 (stereo not given)
inactive: [1] -6.15% | [2] 1.47% | [3] | [4] | [5] 0.403% | [6] inactive [at 17.4 µM]

CC(=O)O[C@@H]1[C@H](O[C@@H]2OC[C@](O)(CO)[C@H]2O)[C@@H](O[C@@H]2O[C@@H](C)[C@H](O)[C@@H](O[C@@H]3O[C@H](CO)[C@@H](O)[C@H](O)[C@H]3O)[C@H]2O)[C@H](OC(=O)[C@]23CCC(C)(C)C[C@H]2C2=CCC4[C@@]5(C)C[C@H](O)[C@H](O[C@@H]6O[C@H](C(=O)O)[C@@H](O)[C@H](O)[C@H]6O)[C@@](C)(C(=O)O)C5CC[C@@]4(C)[C@]2(C)CC3)O[C@@H]1C (stereo not given in full)
inactive: [1] -6.6% | [2] -7.53% | [3] | [4] 3.25% | [5] | [6] inactive [at 9.27 µM]

C[C@@H]1C[C@@H](O)[C@@]2(CO)C(CO)=CCC[C@@H]2[C@@]12C[C@@H](c1ccoc1)OC2=O
inactive: [1] | [2] 4.88% | [3] | [4] 4% | [5] | [6]

COc1cc(C(=O)OC[C@@]2(O)CO[C@@H](O[C@H]3[C@H](Oc4ccc(O)cc4)O[C@H](CO)[C@@H](O)[C@@H]3O)[C@@H]2O)cc(OC)c1O
inactive: [1] | [2] -3.3% | [3] | [4] -0.593% | [5] -1.11% | [6] inactive [at 17.4 µM]

C=C1CC[C@@]2(OC1)O[C@H]1CC3[C@@H]4CC=C5C[C@H](O[C@H]6OC[C@@H](O)C(O)[C@@H]6O[C@@H]6O[C@@H](C)[C@H](O)[C@@H](O[C@@H]7O[C@H](CO)[C@@H](O)[C@H](O)[C@H]7O)[C@H]6O)C[C@@H](O)[C@]5(C)C4CC[C@]3(C)[C@H]1[C@@H]2C (stereo not given in full)
inactive: [1] 3.7% | [2] -14.3% | [3] | [4] -1.49% | [5] | [6] inactive [at 9.27 µM]

CC1(C)CC[C@]2(C(=O)O)CC[C@]3(C)C(=CCC4[C@@]5(C)C[C@@H](O)[C@H](O)[C@@](C)(CO)C5CC[C@]43C)C2C1 (stereo not given in full)
inactive: [1] | [2] 2.88% | [3] | [4] -4.17% | [5] -3.06% | [6] inactive [at 17.4 µM]

CCCCC(=O)N1c2ccccc2NC2=C(C(=O)CCC2)C1c1ccccc1Cl (stereo not given)
inactive: [1] | [2] -3.83% | [3] | [4] 6.63% | [5] -4.77% | [6]

COc1cc2c(cc1O)CC(O)(CO)C(CO)C2c1ccc(OC2OC(CO)C(O)C(O)C2O)c(OC)c1 (stereo not given)
inactive: [1] | [2] -0.898% | [3] | [4] | [5] | [6] inactive [at 17.4 µM]

C[C@@H](c1ccccc1)N(C(N)=NC#N)c1cccc2ncccc12
inactive: [1] | [2] 0.131% | [3] | [4] | [5] 3.53% | [6]

COC(=O)[C@@H](NC(=O)[C@H](CC(C)C)NC(=O)N(Cc1ccccc1)C[C@@H](O)[C@H](Cc1ccccc1)NC(=O)OC(C)(C)C)C(C)C
inactive: [1] | [2] 0.117% | [3] | [4] -5.6% | [5] -6.39% | [6] inactive [at 9.27 µM]

CC(=O)OC[C@]12[C@@H](OC(=O)c3ccoc3)C[C@@H]3[C@@H](OC(C)=O)[C@]1(OC3(C)C)[C@@](C)(O)C[C@H](OC(=O)c1ccoc1)[C@@H]2OC(=O)c1ccoc1
inactive: [1] -3.29% | [2] -2.85% | [3] | [4] 2.58% | [5] | [6] inactive [at 17.4 µM]

C=C1C(O)C(O)C2(CC3C(C)=CCC4C(C)(C(=O)O)CCCC34C)OC2C1O (stereo not given)
inactive: [1] -4.59% | [2] 1.46% | [3] | [4] 2.87% | [5] | [6]

O=C(Nc1ccn(Cc2c(F)cccc2C(F)(F)F)n1)c1c(F)cccc1F
inactive: [1] -12.9% | [2] 1.72% | [3] | [4] | [5] 2.19% | [6] inactive [at 9.27 µM]

CC1C2=CC(=O)OC2(O)CC2C1CCC1C(C)(C)CCC(O)C21C (stereo not given)
inactive: [1] -5.55% | [2] -27.5% | [3] | [4] -9.97% | [5] 0.733% | [6]

O=C(/C=C/c1ccccc1)O[C@@H]1[C@@H](CO)O[C@@](CO)(O[C@H]2O[C@H](CO)[C@@H](O)[C@H](O)[C@H]2O)[C@H]1O
inactive: [1] | [2] 0.967% | [3] | [4] -2.31% | [5] 2.88% | [6] inactive [at 17.4 µM]

C/C=C1/CC2C(=O)Nc3cc(O)c(OC)cc3C(=O)N2C1 (stereo not given)
inactive: [1] -13.4% | [2] 2.7% | [3] | [4] 9.54% | [5] | [6]

CC(C)CC(=O)NCCn1cc(C(=O)O)c(=O)cc1C(O)c1ccccc1 (stereo not given)
inactive: [1] | [2] -11.3% | [3] | [4] | [5] 3.17% | [6]

COC(=O)CC[C@H](NC(=O)[C@H](CC(C)C)NC(=O)OCc1ccccc1)C(=O)N[C@@H](Cc1cnc[nH]1)C(=O)N[C@@H](CC(=O)OC)C(=O)CF (Cbz-LE(OMe)HD(OMe)-CH2F)
inactive: [1] | [2] 2.63% | [3] | [4] | [5] | [6] inactive [at 9.27 µM]

CCc1nn(CCO)c(CC)c1Oc1cc(C#N)cc(C#N)c1
inactive: [1] | [2] 2.02% | [3] | [4] | [5] -3.44% | [6]

C/C=C1/C[N+](C)([O-])C2Cc3c([nH]c4ccccc34)C(=O)CC1C2C(=O)OC (stereo not given)
inactive: [1] -5.18% | [2] -0.509% | [3] | [4] 8.09% | [5] -1.66% | [6]

C=C1[C@H]2CCC3[C@]4(C)CCC[C@@](C)(C(=O)O)C4CC[C@]3(C2)[C@H]1OC(C)=O (stereo not given in full)
inactive: [1] -1.83% | [2] 3.77% | [3] | [4] | [5] | [6]

Cc1cc(-n2c(=O)[nH]c(=O)n(C)c2=O)ccc1Oc1ccc(SC(F)(F)F)cc1
inactive: [1] -0.879% | [2] 4.1% | [3] | [4] 1.4% | [5] | [6]

COc1cc(C(=O)OC[C@H]2O[C@@H](OC(C)(C)C(=O)O)[C@H](O)[C@@H](O)[C@@H]2O)cc(OC)c1O
inactive: [1] -2.21% | [2] -6.34% | [3] | [4] | [5] | [6] inactive [at 17.4 µM]

Cc1ccccc1-n1nc(-c2c(-c3ccc(F)cc3)nn3c2NC[C@@H](CO)C3)ccc1=O
inactive: [1] 1.82% | [2] -7.72% | [3] | [4] 1.64% | [5] | [6]
